Source: PubChem (National Center for Advancing Translational Sciences (NCATS))
Shown are actives, neighbours in structure and some others; about 11% of the full set was active somewhere.
G9a inh: qHTS Assay for Inhibitors of Histone Lysine Methyltransferase G9a; Potency, µM (titrated, usually from 102 µM), inactives show at the top dose activity, negative = inhibition, usual class: inhibitors; G9a H3K9 monomethylation, AlphaScreen, 2 h; Histone-lysine N-methyltransferase EHMT2 (Homo sapiens), Q96KQ7; actives 8.8% (n = 350,000); note: % is set by controls: 0 for no effect and ±100 for the full control effect; nearly all actives have a fitted effect of over 75% in size
Target sequence (Q96KQ7 913-1193 limits assumed): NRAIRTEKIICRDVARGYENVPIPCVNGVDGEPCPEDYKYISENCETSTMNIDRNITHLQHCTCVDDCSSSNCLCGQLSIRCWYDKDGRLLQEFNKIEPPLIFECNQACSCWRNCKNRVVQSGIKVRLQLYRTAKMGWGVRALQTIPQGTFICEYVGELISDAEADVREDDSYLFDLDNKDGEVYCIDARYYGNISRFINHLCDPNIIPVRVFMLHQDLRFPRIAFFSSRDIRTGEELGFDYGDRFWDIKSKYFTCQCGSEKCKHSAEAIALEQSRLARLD
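Signal arises when biotinylated H3K9 peptide, once monomethylated, bridges streptavidin donor and antibody-captured acceptor beads. Enzyme at 20 nM was preincubated 15 min with test compounds; peptide 500 nM and SAM 20 uM then reacted for 2 h.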
HP1b binding inh: HTS for Inhibitors of HP1-beta Chromodomain Interactions with Methylated Histone Tails. Chromobox protein homolog 1 (Homo sapiens), P83916. AlphaScreen HP1-beta / biotin-H3K9me3 peptide binding. Potency, µM (series often up to 114 µM), inactives show at the top dose activity change, negative = inhibition, actives largely listed as inhibitors. actives 0.56% (n = 390,000). AID 540317, 2011; note: nearly all actives have a fitted effect of over 70% in size
Target sequence (P83916 whole entry, looked up): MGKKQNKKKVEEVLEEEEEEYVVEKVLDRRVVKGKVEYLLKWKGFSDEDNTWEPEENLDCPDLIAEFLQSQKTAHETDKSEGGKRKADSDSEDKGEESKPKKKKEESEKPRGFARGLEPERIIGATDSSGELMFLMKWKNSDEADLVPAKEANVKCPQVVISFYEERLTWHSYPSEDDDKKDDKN
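HP1-beta protein (50 nM final) preincubated 30 min at room temperature with biotinylated H3(1-18)K9me3 peptide (50 nM) in PBS pH 7.4, 0.01% Tween-20, then compound added for 30 min. AlphaScreen streptavidin donor/nickel chelate acceptor beads (10 ug/mL final), 30 min dark, luminescence read.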
JMJD2A Tudor inh: qHTS Assay for Inhibitors of JMJD2A-Tudor Domain; AlphaScreen JMJD2A-Tudor / H3K4me3 peptide binding; Potency, µM (highest dose often 114 µM), for the others: at the top dose activity change, negative = inhibition, hits mostly inhibitors; actives 4.4% (n = 390,000); AID 504339, 2011; note: % is set by controls: 0 for no effect and ±100 for the full control effect; nearly all actives have a fitted effect of over 50% in size
VDR inhibitor: Inhibitors of the vitamin D receptor (VDR): qHTS; Vitamin D3 receptor (Homo sapiens), P11473; VDR-SRC2-3 peptide fluorescence polarization, 2 h; Potency, µM, for inactives: max response, negative = inhibition, actives largely listed as inhibitors; actives 0.93% (n = 400,000); note: % is set by controls: 0 for no effect and ±100 for the full control effect
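The screen uses fluorescence polarization to detect compounds that interfere with recruitment of the SRC2-3 coactivator peptide to VDR; plates are read after 2 h at room temperature.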
BAZ2B inh: qHTS Assay for Inhibitors of BAZ2B. Potency, µM (top dose mostly 114 µM), without a hit: top-dose activity change, negative = inhibition, hits mostly inhibitors. AlphaScreen BAZ2B-H3K14Ac peptide displacement. actives 4.4% (n = 360,000); note: % is set by controls: 0 for no effect and ±100 for the full control effect; nearly all actives have a fitted effect of over 60% in size
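AlphaScreen displacement of biotin-H3(5-23)K14Ac peptide (50 nM final) from BAZ2B (50 nM final) in PBS pH 7.4, 0.01% Tween-20; complex preformed 30 min RT, then compounds (top 110 uM) 30 min RT, beads 20 min dark.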
PLK1 PBD block: qHTS for Inhibitors of PLK1-PDB (polo-like kinase 1 - polo-box domain): Primary Screen; Serine/threonine-protein kinase PLK1 (Homo sapiens), P53350; Plk1 PBD binding of FITC phosphopeptide, fluorescence polarization; Potency, µM, without a hit: max response, negative = inhibition, hits mostly inhibitors; actives 2.8% (n = 360,000); note: series mostly up to about 57 µM; % is set by controls: 0 for no effect and ±100 for the full control effect; nearly all actives have a fitted effect of over 65% in size
Active calls of the source: *; ? = inconclusive; / = not tested or not shown; ! = not active in a repeat; [ ] = dose if it differs, or a comment. Calls come from the whole dose curve; as a rule, active = well fitted curve in the direction sought with a large enough effect; inconclusive = small, poorly fitted or top-dose-only effect, or another doubt; inactive = no such curve, though single readings can be large; an effect the other way counts as inactive or inconclusive. Potency is the fitted concentration of half-maximal effect.

SMILES	G9a inh	HP1b binding inh	JMJD2A Tudor inh	VDR inhibitor	BAZ2B inh	PLK1 PBD block
CNc1ccc(Br)cc(C(=O)/C=C/c2cc(OC)ccc2OC)c1=O	4.5µM*	-30%	25µM*	?	28µM*	-28%
O=C(NCc1n[nH]c(=S)n1-c1ccc(F)cc1)c1ccc(S(=O)(=O)N2CCCCC2)cc1	2.5µM*	18%	?	14%	0%	-4%
CCOC(=O)c1c(NC(=O)c2cc(=O)c3c(C)cc(C)cc3o2)sc(C(C)=O)c1C	-1%[59 µM]	37%	2%	14%	3%	/
COc1ccc(NC(=O)C2CCN(C(=O)NC3CCCCC3)CC2)c(OC)c1	-7%[59 µM]	-21%	79µM*	-20%	/	?
Cc1cc(NC(=S)N(Cc2ccc(Cl)cc2)Cc2ccc(C(=O)O)cc2)ccc1Cl	?	4%	-24%	-13%	?	30µM*
O=C(NCCN1CCCC1)c1ccc(Cn2c(=S)[nH]c3cc4c(cc3c2=O)OCO4)cc1	?	20%	40µM*	5%	-34%	-12%
O=C(Cn1cnc2scc(-c3cccc([N+](=O)[O-])c3)c2c1=O)NCc1ccco1	11%[59 µM]	?	22µM*	4%	45µM*	?
C=CCn1c(C)cc(C(=O)CSc2n[nH]c(N)n2)c1C	32µM*	8%	?	-10%	-2%	-7%
O=C(COC(=O)c1ccc[nH]c1=O)Nc1cc(S(=O)(=O)N2CCCCC2)ccc1Cl	-41%	39%	89µM*	-13%	15%	?
CC(NC(=O)Cn1cccc1C(=O)c1ccccc1)c1ccc2c(c1)OCCO2 (stereo unspecified)	-5%	9%	-13%	13%	-5%	-12%
COc1cc(C)c(/C=C/C(C)=C/C=C/C(C)=C/C(=O)O)c(C)c1C	?	10%	56µM*	45µM*!	/	30µM*
N#CC1=C(N)S[C@@H](C(=O)c2ccc(F)cc2)[C@@H]1c1cccs1	10µM*	-7%	?	-5%	?	-11%
O=S(=O)(Nc1cccnc1)c1cccc2ccccc12	/	10%	-10%	-8%	/	/
CC(=O)Oc1c(C)cc(O)c2ccccc12	-27%[12.7 µM]	/	/	/	-34%	/
CCN1CCN(C(=O)C(C)Nc2cc(Cl)c(OC)cc2OC)CC1 (stereo unspecified)	40µM*	11%	-29%	-6%	/	-6%
O=C1[C@@H](Oc2ccccc2)[C@@H](c2cnc3ccccc3c2)N1c1ccccc1	/	33%	-22%	0%	/	4%
O=C(Nc1ccc(N2CCC(N3CCCCC3)CC2)c(C(=O)O)c1)c1ccc(Br)cc1	-31%[59 µM]	14%	?	7%	79µM*	/
O=C(NNC(=O)c1ccc(Br)s1)c1csc(N2CCOCC2)n1	?	48%	-4%	-3%	?	1%
Cc1cccc(C2c3[nH]c4ccccc4c3CCN2C(=O)c2cc3c([nH]c2=O)CCCC3)n1 (stereo unspecified)	-8%[12.7 µM]	-10%	?	11%	45µM*	-3%
CCc1cccc(CC)c1NC(=S)NCCc1c(C)[nH]c2ccc(C)cc12	40µM*	-22%	32µM*	-9%	28µM*	-8%
CC(OC(=O)c1ccc([N+](=O)[O-])o1)C(=O)Nc1nc(-c2ccc(F)c(F)c2)cs1 (stereo unspecified)	28µM*	-19%	?	-13%	?	-14%
CCOC(=O)C1=C(O)/C(=C\c2cccs2)N=C1C	23%	31%	-7%	-17%	-1%	4%
CS(=O)(=O)C1=NSC2=NC(=O)/C(=C\c3ccc(OC(=O)c4ccco4)c(Br)c3)C(=N)N21	20µM*	-5%[57 µM]	?	?	56µM*	24µM*
Cc1cccc(C)c1NC(=O)c1cc2sccc2n1Cc1ccc(F)cc1	38%[59 µM]	80%	-23%	-22%	19%	/
Nc1ccc2nc(CCCCCCCCc3nc4ccc(N)cc4[nH]3)[nH]c2c1	32µM*	4%	50µM*	18%	22µM*	-12%
SMILES	G9a inh	HP1b binding inh	JMJD2A Tudor inh	VDR inhibitor	BAZ2B inh	PLK1 PBD block
CCCCN1C(=O)CC(Sc2ccccc2C(=O)O)C1=O (stereo unspecified)	-3%[12.7 µM]	46%	-18%	-1%	-25%	-7%
Cc1nc(CCN2C(=O)c3ccccc3C2=O)n[nH]1	?	-9%	25µM*	?	?	7.5µM*
CCCCC[C@H]1CN(CCc2ccccc2)C(=O)[C@@H]1CC(=O)NCc1ccc(OC)cc1	45µM*	53%	-15%	-7%	12%	4%
COc1ccc(CCNC(=O)CCc2c(C)nc3cc(-c4ccccc4)nn3c2C)cc1OC	-33%[59 µM]	21%	-7%	-15%	?	/
O=C(c1ccc(-c2ccc([N+](=O)[O-])cc2)o1)N1CCCCC1	?	-9%	?	?	?	-11%
O=C(CN1CCN(Cc2ccccc2)CC1)Nc1ccc(Br)cc1	-2%[0.501 µM]	20%	-11%	-12%	-2%	-11%
Cn1c(=O)c2nc(SCC(=O)Nc3ccc(Cl)c(Cl)c3)n(C)c2n(C)c1=O	-3%[59 µM]	65%	5%	18%	0%	/
Nc1ccccc1N1C(=O)c2cccc3cccc(c23)C1=O	/	48%	-12%	0%	/	1%
Cc1cccc(NC(=O)Cn2nc(N3CCN(c4ccccc4)CC3)ccc2=O)c1C	0%[59 µM]	19%	-16%	12%	-5%	/
Cn1cc(-c2cc3n(n2)CCC(=O)N3CCCC(=O)NCc2ccc(Cl)cc2)c2ccccc21	2%[59 µM]	17%[57 µM]	-20%	-2%	2%	/
O=P(O)(O)CP(=O)(O)O	7.1µM*	/	/	0%	50µM*	/
COc1ccc(Cc2nnc(SCC(=O)Nc3ccc(N4CCOCC4)cc3)o2)cc1	7%	12%	-2%	4%	-14%	8%
COc1ccc(NC(=O)CCCn2cnc3ccccc3c2=O)c(OC)c1	-2%	4%	-18%	-25%	-10%	-14%
CN(C(=O)c1ccccc1C(=O)OCC(=O)Nc1ccc(S(N)(=O)=O)cc1)c1ccccc1	-4%	9%	-11%	-2%	8%	-7%
Cc1cccc(Nc2nc(N)nc(CCl)n2)c1	?	42%	-3%	8%	8%	-7%
CCN1CCCc2cc(CN(CCN3CCOCC3)C(=S)Nc3ccccc3OC)ccc21	25µM*	-38%[57 µM]	40µM*	-7%	40µM*	-18%
Cn1c(N2CCN(C(=O)Nc3ccc(C(F)(F)F)cc3)CC2)nc2ccccc21	-27%[2.33 µM]	-1%	?	?	-6%	11µM*
